This is a sample that favours compounds with a hit; in the whole collection about 19% have one here.
DT40 TDP1 no CPT = qHTS for Inhibitors of human tyrosyl-DNA phosphodiesterase 1 (TDP1): qHTS in cells in absence of CPT. 420,000 tested, 15% active. AID 686978, 2013. Potency, µM (series often up to 46.2 µM), for the others: at the top dose activity change, negative = growth inhibition, hits mostly inhibitors. DT40 Tdp1-/- hTDP1 cells, no CPT, ATP luminescence, 48 h; also: nearly all actives have a fitted effect of over 55% in size
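No-CPT arm: Tdp1-/-;hTDP1 DT40 cells (400/well) plus compounds, incubated ≥48 hr at 37 °C. Readout CellTiter-Glo luminescence.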
DT40 TDP1 CPT = DT40-hTDP1 cell growth loss with CPT | chicken DT40 Tdp1-/-;hTDP1 cells + 20 nM CPT, ATP luminescence, 48 h | Potency, µM (highest dose often 46.2 µM), for inactives: at the highest dose activity change, negative = growth inhibition, most hits filed as inhibitors | 420,000 tested, 12% active; also: nearly all actives have a fitted effect of over 55% in size
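Chicken DT40 Tdp1-/- cells complemented with human TDP1, 400 cells/well, exposed to compounds plus 20 nM camptothecin for at least 48 h at 37 C; viability read as ATP content by CellTiter-Glo luminescence.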
HT1080-NT tox = kills 2HG-producing HT-1080-NT fibrosarcoma cells; HT-1080-NT fibrosarcoma viability, CellTiter-Glo ATP luminescence, 48 h; Potency, µM (top dose mostly 46.1 µM), for inactives: at the top dose activity, negative = less viability, hits mostly cytotoxic; 360,000 tested, 1.6% active;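 also: NT is the 2HG producing partner of a matched IDH1 knockdown line; 0% = DMSO-treated cells and -100% = media-only wells without cells; nearly all actives have a fitted effect of over 55% in size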
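A 48-hour cytotoxicity screen used HT-1080-NT cells plated 2 hours before compound delivery. ATP-based CellTiter-Glo luminescence measured viability, normalized to DMSO and no-cell controls.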
HT1080 IDH1KD tx = HT-1080 IDH1 knockdown cell toxicity (counter line). Potency, µM (series often up to 46.1 µM), for the others: top-dose activity, negative = toxicity, hits mostly cytotoxic. 360,000 tested, 2% active. HT-1080 IDH1 knockdown viability, ATP luminescence, 48 h;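 also: 0% = DMSO wells and -100% = cell-free medium wells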
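Luminescent ATP read-out (CellTiter-Glo, 10 min at room temperature) after 48 h compound exposure at 37 °C gave viability of IDH1-knockdown HT-1080 cells. Activity was normalised to DMSO and cell-free wells, then fitted as concentration-response curves.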
KB-3-1 tox = kills parental KB-3-1 adenocarcinoma cells | Potency, µM (doses to about 46.1 µM), most hits filed as cytotoxic | AID 1347075 | KB-3-1 viability, CellTiter-Glo ATP luminescence, 72 h | 400,000 tested, 1.4% active; also: nearly all actives have a fitted effect of over 60% in size
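Cytotoxicity in the drug-sensitive parental line KB-3-1 was scored as loss of CellTiter-Glo luminescence following 72 h incubation with compound. Values come from curve fitting of normalized concentration-response data.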
KB-V1 MDR tox = kills drug-selected multidrug resistant KB-V1 cells. KB-V1 MDR cells viability, CellTiter-Glo, 72 h. 400,000 tested, 3.4% active. Potency, µM (doses to about 46.1 µM), actives largely listed as cytotoxic. AID 1347076; also: nearly all actives have a fitted effect of over 60% in size
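Compound-treated KB-V1 multidrug-resistant cells, 72 h, 37 degrees C; viability by CellTiter-Glo. Fitted qHTS curves give the values.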
Starred values were filed as active, the others as inactive; i = inactive; u = inconclusive; x = no result shown; [ ] = remark or other dose. Calls follow the shape of the dose curve; as a rule, active = well fitted curve in the direction sought with a large enough effect; inconclusive = small, poorly fitted or top-dose-only effect, or another doubt; inactive = no such curve, though single readings can be large; an effect the other way counts as inactive or inconclusive. Unless noted, % is scaled to controls: 0 for no effect and ±100 for the full control effect; potency is read from the fitted curve at half-maximal effect.

SMILES | DT40 TDP1 no CPT | DT40 TDP1 CPT | HT1080-NT tox | HT1080 IDH1KD tx | KB-3-1 tox | KB-V1 MDR tox
Cc1ccc(NC(=O)CSc2nc3ccc(NC(=O)COc4ccc(C)cc4)cc3s2)cc1 | 18µM* | 10µM* | x | x | u | u
Cc1ccccc1CN1C(=O)CSCC1(C)C(=O)Nc1ccc2c(c1)OCCO2 (stereo not given) | u | u | 10% | 8% | i | u
CC(=C/C(=O)O)/C(=C/c1ccccc1)C(=O)O | -22% | 7% | 0% | 7% | i | i
O=C1NC(Cc2ccc(O)cc2)c2nc3cc(Cl)ccc3c(=O)n2-c2cc3ccccc3cc21 (stereo not given) | -19% | -1% | 23µM* | 16µM* | u | u
COc1ccc(-c2cc(C(=O)NCc3ccc(F)cc3)[nH]n2)c(C)c1 | u | 18µM* | 1% | -1% | i | i
O=c1c2ccccc2c(C=Nc2cccc(O)c2)c(O)n1-c1ccc2c(c1)OCO2 | 12µM* | 6.5µM* | -6% | 1% | u | i
COc1ccccc1NC(=O)N(CCN1CCOCC1)Cc1cc2cc(C)cc(C)c2[nH]c1=O | -29% | 1% | -4% | -11% | i | i
Cc1ccnc(NS(=O)(=O)c2ccc(NC(=O)C34CC5CC(CC(C5)C3)C4)cc2)n1 | -13% | -10% | -1% | -6% | i | i
O=C(Nc1ccccc1)N(O)c1ccc(Cl)cc1 | 29µM* | 18µM* | 7% | 9% | i | i
CCOc1ccccc1Nc1sc(C(=O)c2ccccc2)c(N)c1C(=O)NCCc1ccccc1 | u | u | x | x | i | i
CC(Sc1nnc(-c2cccnc2)n1-c1ccccc1)C(=O)NCc1ccc2c(c1)OCO2 (stereo not given) | -5% | -8% | 7% | 6% | i | i
CC(N)c1csc(Nc2cc(Oc3ccccc3)ncn2)n1 (stereo not given) | 0.041µM* | u | u | -22% | i | i
CCCC(=O)Nc1ccc2c(c1)nc(CCN1CCN(c3ccccn3)CC1)n2C | -12% | 1% | 20% | 7% | i | i
C/C(=N\OCC(=O)N/N=C/c1ccccc1O)c1cccs1 | 4.6µM* | 4.1µM* | u | u | u | i
COc1ccc2c(-c3ccc(OCCN4CCCCC4)cc3)c(-c3ccccc3OC)sc2c1 | 15µM* | -104% | u | u | i | i
CCOc1ccc(C(O)(c2ccccc2)C(CN2CCCC2)c2ccccc2)cc1 (stereo not given) | 7.3µM* | u | u | -3% | i | i
CCCCNC(=S)NNC(=O)c1csc(C)c1C | u | u | 1% | 0% | i | i
COc1ccc(-c2cc(Cl)cc3c(=O)c4ccccc4n(C)c23)cc1F | 21µM* | 18µM* | 6% | 16% | i | i
O=C(CN1C(=O)NC(Cc2c[nH]c3ccccc23)C1=O)NCC(F)(F)F (stereo not given) | 3% | -1% | -1% | -4% | i | i
CCOc1ccc(/C=N/O)cc1 | 1% | 4% | 8% | 5% | i | i
COc1ccc2c(c1)c(CC(=O)Nc1ccccc1OC)c(C)n2C(=O)c1ccc(Cl)cc1 | u | u | 0% | -14% | u | u
CC(C)[C@@H](C(=O)NC1CCN(Cc2ccccc2)CC1)N1C(=O)N2CCc3c([nH]c4ccccc34)[C@@]2(C)C1=O | 13µM* | 18µM* | -14% | -23% | i | u
CC(C)(C)C1CCN2CCC[C@](c3ccccc3)(C1)[C@@]21CO1 (stereo not given in full) | u | u | 2% | 1% | i | u
CCOC(=O)c1ccc(NC(=O)C2CCN(S(=O)(=O)c3ccccc3)CC2)cc1 | u | 26µM* | 0% | 0% | i | i
Cc1oc(=O)c(NC(=O)c2ccccc2)cc1C(=O)c1ccccc1 | u | u | -17% | -4% | i | i
SMILES | DT40 TDP1 no CPT | DT40 TDP1 CPT | HT1080-NT tox | HT1080 IDH1KD tx | KB-3-1 tox | KB-V1 MDR tox
COc1ccc(-c2cc(NC=O)c3ncc(-c4cccc(C(F)(F)F)c4)n3c2)c(OC)c1 | 15µM* | 18µM* | u | 13µM* | u | u
CN(Cc1ccccc1)CC(O)COc1ccc(CNCc2cccnc2)cc1 (stereo not given) | u | 23µM* | -9% | u | i | i
O=C(O)c1ccc2cccnc2c1O | -1% | 0% | 5% | 18% | i | i
c1ccc(-n2nnc(-c3cccnc3)n2)cc1 | -26% | -6% | 8% | 10% | i | i
Cc1ccc(OCC(=O)Nc2ccc3nc(SCC(=O)N(C)c4ccccc4)sc3c2)cc1 | 15µM* | u | x | x | i | u
Cc1cc(N2CCOCC2)nc2ccc(NC(=O)CCC(=O)N3CCCC(C)C3)cc12 (stereo not given) | -28% | -4% | -12% | -1% | i | i
O=C(c1csnn1)N1CCC[C@@]2(CCN(C(c3ccccc3)c3ccccc3)C2)C1 | 18µM* | u | x | x | x | x
Clc1ccc2c(NCc3ccccc3)ccnc2c1 | 10µM* | u | u | -26% | u | u
CCOc1ccc2[nH]c(=O)c(CN(CCN3CCCC3)C(=S)Nc3ccccc3OC)cc2c1 | -19% | -29% | u | u | i | i
CC(C)C[C@@H](CSc1ccc(Br)cc1)N1CCN(CC(C)C)CCC1=O | 16µM* | 23µM* | 0% | -3% | i | i
CCOC(=O)[C@]12CCCC=C1N(Cc1cccc3ccccc13)C(=O)[C@H](CC(=O)NCc1ccccc1)C2 | 23µM* | u | u | u | i | u
CCCc1c(-c2cccc(Cl)c2)ncn1Cc1cccc(-c2ccccc2)c1 | 18µM* | 21µM* | u | 23µM* | u | 21µM*
COc1ccc2c(c1)c(CC(=O)Nc1nnc(C3CC3)s1)c(C)n2C(=O)c1ccc(Cl)cc1 | 8.2µM* | 15µM* | 23µM* | u | u | u
COc1cccc(Oc2nc(C)nc3c2oc2ccccc23)c1 | u | -21% | x | x | i | i
Cc1ccc(S(=O)(=O)Nc2ccsc2C#N)cc1 | 12% | -5% | -3% | -1% | i | i

Screens from PubChem.
